Experimental findings from PubChem BioAssay (Tox21) are described below.

Assay [1] can be described thus: qHTS assay for small molecules that induce genotoxicity in human embryonic kidney cells expressing luciferase-tagged ATAD5 (AID 651632). Further: nearly all actives have a fitted effect of over 15% in size. Further: potency means the concentration at half of the fitted maximal effect. The essentials: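 Concentration-response screen for ATAD5 upregulation in HEK293T luciferase reporter cells; 16 hr treatment at 37C, then luminescence after 30 min with Amplite at room temperature.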
A general note: Quantitative high-throughput screening tests each substance at several concentrations.

A short description of assay [2]: qHTS assay for small molecules that induce genotoxicity in human embryonic kidney cells expressing luciferase-tagged ATAD5 - cell viability (AID 651634; calls by dose curve; further: nearly all actives have a fitted effect of over 25% in size; further: potency means the concentration at half of the fitted maximal effect). The essentials:
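15.5 hr compound or vehicle exposure of HEK293T cells expressing luciferase-tagged ATAD5 at 37C; live-cell protease activity is read by fluorescence after 30 min of CellTiter-Fluor.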

Assay [3] is described as follows: qHTS assay for small molecule disruptors of the mitochondrial membrane potential - cell viability (AID 720634; calls by dose curve;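 further: human HepG2 liver cancer cells; series mostly up to about 83 µM; nearly all actives have a fitted effect of over 20% in size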). The method in brief:
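In this qHTS format, HepG2 cells plated overnight were pinned with compound, incubated 1 hr, and assayed for ATP luminescence with CellTiter-Glo after m-MPI dye addition.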

Assay [4] in a line: qHTS assay to test for compound auto fluorescence at 590 nm (red) in HepG2 cells (AID 720674). The method in brief: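 Compound auto-fluorescence is scored relative to Rose Bengal sodium, measured at 540/590 nm in live HepG2 cultures after 1 hr compound contact (37 C, 5% CO2).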
Assay [5] can be described thus: qHTS assay to test for compound auto fluorescence at 535 nm (green) in HepG2 cells (AID 720675).
A short description of assay [6]: qHTS assay to test for compound auto fluorescence at 460 nm (blue) in HEK293 cells (AID 720678). The method in brief:
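HEK293 cells (2,000 per well, medium with 10% dialyzed FBS) attached for 4-5 hr at 37C, then received compound and stood overnight at 37C, 5% CO2. Blue fluorescence was read at Ex/Em 405/460 nm and expressed relative to triamterene.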

The nature of assay [7]: qHTS assay to test for compound auto fluorescence at 590 nm (red) in HEK293 cells (AID 720679). The essentials: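 HEK293 cells (2,000/well, medium with 10% dialyzed FBS) attached for 4-5 hr at 37C, received 23 nL compound and were incubated overnight at 37C, 5% CO2. Red fluorescence was then read at 540/590nm Ex/Em, referenced to Rose Bengal sodium.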
Assay [8] in a line: qHTS assay to test for compound auto fluorescence at 535 nm (green) in HEK293 cells (AID 720680).
Assay [9] is described as follows: qHTS assay to test for compound auto fluorescence at 460 nm (blue) in HEK293 cell free culture (AID 720681). The essentials: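 Test compounds were pinned into cell-free culture medium (DMEM with 10% FBS) and fluorescence was read directly at Ex/Em 405/460 nm. Signals were expressed as fluorescence equivalents of triamterene, with DMSO vehicle as control.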
Assay [10] can be described thus: qHTS assay to test for compound auto fluorescence at 535 nm (green) in HEK293 cell free culture (AID 720682). The essentials:
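Green-channel intensity (Ex/Em 485/535 nm) was recorded from compound-treated wells containing only DMEM with 10% FBS. Fluorescein provided the equivalency standard.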

A short description of assay [11]: qHTS assay to test for compound auto fluorescence at 590 nm (red) in HEK293 cell free culture (AID 720683). The method in brief:
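Tox21 10K library compounds were pinned into cell-free DMEM with 10% FBS and fluorescence was read at excitation 540 nm. Activity is expressed as Rose Bengal sodium equivalency.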

The nature of assay [12]: qHTS assay to test for compound auto fluorescence at 460 nm (blue) in HepG2 cell free culture (AID 720685). The method in brief:
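Cell-free plates of MEM plus 10% FBS received 23 nL compound or DMSO vehicle; blue-channel (405/460 nm) intensity scored against triamterene as reference fluorophore.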

Assay [13] in a line: qHTS assay to test for compound auto fluorescence at 535 nm (green) in HepG2 cell free culture (AID 720686).
Assay [14] can be described thus: qHTS assay to test for compound auto fluorescence at 460 nm (blue) in HepG2 cells (AID 720687). The essentials: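 Cells (2,000/well in MEM with 10% FBS) attached overnight at 37 C, then were exposed to compound or DMSO for 1 hr at 37 C, 5% CO2. Fluorescence read at Ex/Em 405/460 nm, expressed as triamterene-equivalent signal.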
Assay [15] can be described thus: qHTS assay for small molecule agonists of the p53 signaling pathway - cell viability (AID 651633; calls by dose curve; further: nearly all actives have a fitted effect of over 30% in size; further: potency means the concentration at half of the fitted maximal effect). The essentials: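 p53RE-bla cells, seeded at 4,000 per well and rested 5 h at 37 C/5% CO2, received compounds in DMSO for 16 h at 37 C. CellTiter-Glo was then added, and luminescence was read after 30 min at room temperature to gauge cytotoxicity.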
The nature of assay [16]: qHTS assay to test for compound auto fluorescence at 590 nm (red) in HepG2 cell free culture (AID 720684). The method in brief:
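Ex 540 / Em 590 nm read of compound in cell-free MEM (10% FBS). Rose Bengal sodium reference.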

In assay [17] the target is Glucocorticoid receptor (Homo sapiens) (UniProt P04150). As to the kind of experiment: qHTS assay to identify small molecule antagonists of the glucocorticoid receptor (GR) signaling pathway (AID 720692; active means well fitted inhibition curve with a large enough effect in the signal ratio in the repeat runs, not every such curve was filed as active; the % refers to the signal ratio; further: potency means the concentration at half of the fitted maximal effect). The essentials: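 Tox21 10K library screened in concentration-response for blockade of dexamethasone (5 nM final)-induced GRE-bla reporter activity in HeLa cells; 18 h treatment, fluorescence read.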

A short description of assay [18]: qHTS assay for small molecule disruptors of the mitochondrial membrane potential (AID 720635). The essentials: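 HepG2 cells (2,000/well) attached overnight at 37C, then took compound for 1 hr at 37C, 5% CO2. Mito-MPS dye was added for 30 min; fluorescence was read at 490/535 nm (monomers) and 540/590 nm (aggregates).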

A number with no mark means an inactive call. Inconclusive results are not listed. The source made the active and inactive calls. Unless noted, the call rests on the fitted dose curve; in most records, active means well fitted curve in the direction sought with a large enough effect in the repeat runs; inconclusive means weak or mixed curves; inactive means no such curve, though single readings can be large; an effect the other way counts as inactive or inconclusive.
On the % scale 0 is the no-effect control and ±100 the full control effect.

Sequence of Glucocorticoid receptor (Homo sapiens) (P04150 whole entry, looked up): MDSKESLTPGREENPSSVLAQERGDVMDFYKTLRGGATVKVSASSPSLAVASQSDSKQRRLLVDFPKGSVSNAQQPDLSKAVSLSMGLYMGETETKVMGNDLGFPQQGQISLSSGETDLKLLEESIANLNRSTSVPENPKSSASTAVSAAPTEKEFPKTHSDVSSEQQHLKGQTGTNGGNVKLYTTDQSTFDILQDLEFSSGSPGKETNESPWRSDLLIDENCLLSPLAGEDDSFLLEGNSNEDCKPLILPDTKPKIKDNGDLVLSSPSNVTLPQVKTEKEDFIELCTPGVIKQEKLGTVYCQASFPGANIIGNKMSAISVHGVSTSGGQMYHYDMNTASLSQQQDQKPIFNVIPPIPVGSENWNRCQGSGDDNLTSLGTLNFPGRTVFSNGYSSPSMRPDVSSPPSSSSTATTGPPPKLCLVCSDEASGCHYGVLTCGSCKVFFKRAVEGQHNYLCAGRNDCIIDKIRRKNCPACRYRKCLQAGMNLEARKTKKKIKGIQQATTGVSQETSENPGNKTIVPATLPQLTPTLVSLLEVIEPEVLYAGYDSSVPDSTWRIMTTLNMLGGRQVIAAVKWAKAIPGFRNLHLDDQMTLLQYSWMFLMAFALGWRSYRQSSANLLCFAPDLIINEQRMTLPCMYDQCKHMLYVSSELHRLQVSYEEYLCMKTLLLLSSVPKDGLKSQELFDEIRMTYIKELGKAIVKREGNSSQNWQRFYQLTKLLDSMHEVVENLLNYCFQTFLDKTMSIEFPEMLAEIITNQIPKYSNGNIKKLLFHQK

With `CCCOc1sc(C(=O)N2CCC(c3cc(CN)ccc3F)CC2)c(C)c1Br`, the Potency result in assay [1], in assay [2], in [3], in assay [4], in [5] and in assay [6] was “inactive” each time. In addition, the Potency result in [7], in [8], in [9], in assay [10], in assay [11] and in [12] was “inactive” throughout. Moreover, the Potency result in [13] and in assay [14] was “inactive” in each case.

Consider `C=CC(=O)OCC(O)COc1ccccc1` (configuration not stated), for which the Potency result in assay [1], in assay [3], in assay [4], in assay [6], in [7] and in assay [9] was “inactive” throughout. Also, the Potency result in assay [10], in [12], in assay [13] and in assay [14] was “inactive” in each case. Besides, the Potency in assay [15] is 54.5 µM (active).

For `CCN(CC)CCNc1ccc(CO)c2sc3ccccc3c(=O)c12`, the Potency entry in assay [1], in assay [3], in assay [4], in assay [5], in assay [6] and in [7] was “inactive” in each case. The Potency entry in [8], in assay [9], in assay [10], in assay [16], in assay [12] and in assay [13] was “inactive” each time. For the same molecule, in assay [14], the Potency result is “inactive”. For the same molecule, in [2], the Potency is 23.7 µM (active).

`Cc1occc1SSc1ccoc1C`: the Potency entry in [1], in [15], in [3], in assay [4], in assay [6] and in assay [7] was “inactive” in each case. Moreover, the Potency result in assay [9], in assay [10], in assay [11], in assay [13] and in [14] was “inactive” in each case.

Turning to `C[C@@]12C(=O)OC(=O)[C@]1(C)C1CCC2O1`, the Potency was 0.902 µM (active) in assay [1] and 3.59 µM (active) in [2]. In addition, the Potency entry in assay [3] is “inactive”. Moreover, in assay [4], the fluorescence, relative to Rose Bengal is 0.463% [at 18.6 µM]. For the same molecule, in [6], the fluorescence, % of triamterene was -0.421% [at 18.6 µM]. The fluorescence, % of fluorescent control in assay [7] is -0.0987% [at 18.6 µM]; in assay [9], -0.101% [at 18.6 µM]; in [11], 0.092% [at 18.6 µM]; in assay [14] it was -0.0452% [at 18.6 µM]. Moreover, the activity change in assay [10] was -0.057% [at 18.6 µM, hits give high values]. In addition, in assay [16], the fluorescence, % of Rose Bengal is -0.0041% [at 18.6 µM]. Besides, the fluorescence, % of fluorescein control in [13] is -0.0053% [at 18.6 µM].

Regarding `CSc1c(Cl)c(Cl)c(Cl)c(Cl)c1Cl`, the Potency entry in assay [1], in [2], in assay [3], in assay [4], in [5] and in assay [6] was “inactive” in each case. For the same molecule, the Potency result in assay [7], in assay [8], in assay [9], in [10], in assay [11] and in assay [16] was “inactive” in each case. Moreover, the Potency result in [12], in assay [13], in [14] and in assay [17] was “inactive” each time.

`C=CC(=O)OCCOCC(CC)(COCCOC(=O)C=C)COCCOC(=O)C=C`: the figures for the Potency in assay [1], in assay [2] and in assay [17] were 28.4 µM (active), 80.2 µM (active) and 22.8 µM (active), respectively. In addition, the Potency result in [3], in assay [18], in assay [4], in assay [5], in assay [6] and in assay [7] was “inactive” each time. The Potency entry in assay [8], in assay [9], in assay [10], in assay [11], in assay [16] and in assay [13] was “inactive” throughout. Also, in assay [14], the Potency result was “inactive”.

In the case of `C=C[C@](C)(O)CC[C@@H]1[C@@]2(C)CCCC(C)(C)[C@@H]2CC[C@@]1(C)O`, the Potency entry in assay [1], in [4], in [5], in assay [6], in assay [7] and in [8] was “inactive” in each case. The Potency result in [9], in assay [10], in [11], in assay [16], in assay [12] and in assay [13] was “inactive” in each case. Moreover, the Potency result in [14] was “inactive”. For the same molecule, in assay [15], the Potency is 61.1 µM (active).

With `CCCC(CC)CCCCCCCN` (configuration not stated), the Potency entry in [1], in [15], in assay [3], in assay [4], in assay [5] and in assay [6] was “inactive” in each case. In addition, the Potency entry in assay [7], in assay [9], in [10], in assay [16], in [12] and in [13] was “inactive” in each case. For the same molecule, the Potency entry in assay [14] and in assay [17] was “inactive” in each case.
